The list is not random: actives were taken first. Their share in the collection is about 6.8%.
MCF10A rerep = inducers of DNA re-replication in MCF 10A breast cells | AID 624296 | MCF 10A DNA re-replication, Hoechst nuclear intensity, 48 h | Potency, µM (titrated, usually from 46.1 µM), without a hit: at the highest dose activity, positive = re-replication, usual class: activators | 2.9% of 350,000 active; note: % of control where 0% means no effect; nearly all actives have a fitted effect of over 50% in size
PINK1 modulator = changes PINK1 expression; 0.2% of 410,000 active; PINK1 immunofluorescence, high-content cytometry, 24 h; AID 624263; Potency, µM (doses to about 76.6 µM), inactives show top-dose activation (PINK1 increase), hits mostly activators; active = well fitted activation curve with a large enough effect; inconclusive = small, poorly fitted or top-dose-only effect; cell line not stated here; note: % of control where 0% means no effect; nearly all actives have a fitted effect of over 65% in size
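Readout is PINK1 immunofluorescence, quantified alongside mitochondrial, cell and nuclear markers by laser-scanning microplate cytometry. Cells from a stable line were exposed to compound titrations (5 concentrations) for 24 hours, with CCCP controls.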
SW480 rerep = DNA re-replication induction in SW480 cells; SW480 DNA re-replication, Hoechst DNA content imaging, 48 h; Potency, µM (series often up to 46.1 µM), without a hit: top-dose re-replication activation, hits mostly activators; 1.8% of 340,000 active; note: % of control where 0% means no effect; nearly all actives have a fitted effect of over 55% in size
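First, 250 cells per well were seeded. Next, compound or vehicle (23 nL) was pinned in, plates sat 48 hr at 37 C. Finally Hoechst was added for 40 min before fluorescence scanning.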
PTAP TSG101 blk = blocks PTAP/TSG101 interaction to inhibit HIV-1 budding; Q99816; Fluorescence polarization, FITC-PTAP peptide / Tsg101 binding; Potency, µM (top dose mostly 115 µM), inactives show top-dose activity change, negative = inhibition, hits mostly inhibitors; 340,000 tested, under 10 active; AID 493005; active = well fitted inhibition curve with a large enough effect in the main read-out, with a control signal flat, not every such curve was filed as active; inconclusive = small, poorly fitted or top-dose-only effect, or effect the other way, or a change in a side signal; inactive = no such curve, though single readings can be large or run the other way; note: % of control where 0% means no effect
Target sequence (Q99816 whole entry, looked up): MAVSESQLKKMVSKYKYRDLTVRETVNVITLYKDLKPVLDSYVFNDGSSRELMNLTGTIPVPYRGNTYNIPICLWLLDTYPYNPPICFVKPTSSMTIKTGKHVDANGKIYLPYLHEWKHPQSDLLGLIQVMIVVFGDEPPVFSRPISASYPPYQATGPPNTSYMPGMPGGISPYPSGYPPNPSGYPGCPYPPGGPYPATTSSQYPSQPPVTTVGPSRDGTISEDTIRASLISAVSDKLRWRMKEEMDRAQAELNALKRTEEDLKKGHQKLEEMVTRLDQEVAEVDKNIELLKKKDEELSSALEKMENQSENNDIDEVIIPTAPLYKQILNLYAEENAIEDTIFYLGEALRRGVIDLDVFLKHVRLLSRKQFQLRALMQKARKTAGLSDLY
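FP read-out: FITC-PTAP peptide, 50 nM final, binding Tsg101 binding domain, 10 uM final; 20 min, r.t.; 10 mM HEPES pH 7.5, 0.15 M NaCl, 0.01% Tween 20, 3 mM EDTA, 0.1 mM TCEP.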
KB-V1 cytotox = KB-V1 MDR subline cytotoxicity. KB-V1 MDR cells viability, CellTiter-Glo, 72 h. Potency, µM (highest dose often 46.1 µM), most hits filed as cytotoxic. 3.4% of 400,000 active. AID 1347076; note: % is set by controls: 0 for no effect and ±100 for the full control effect; nearly all actives have a fitted effect of over 60% in size
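qHTS viability screen in drug-selected KB-V1 MDR cells: 72 h compound treatment at 37 degrees C, ATP luminescence end point.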
KB-3-1 cytotox = KB-3-1 parental cell cytotoxicity | KB-3-1 viability, CellTiter-Glo ATP luminescence, 72 h | Potency, µM (top dose mostly 46.1 µM), hits mostly cytotoxic | 1.4% of 400,000 active | AID 1347075; note: % is set by controls: 0 for no effect and ±100 for the full control effect; nearly all actives have a fitted effect of over 60% in size
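Here the drug-naive KB-3-1 line serves as comparator for MDR sub-line selectivity; cells received compound titrations, 72 h at 37 °C, then CellTiter-Glo readout.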
An asterisk follows results filed as active; [ ] = dose if it differs, or a comment. Unless noted, calls come from the whole dose curve; as a rule, active = well fitted curve in the direction sought with a large enough effect; inconclusive = small, poorly fitted or top-dose-only effect, or another doubt; inactive = no such curve, though single readings can be large; an effect the other way counts as inactive or inconclusive. Potency is the fitted concentration of half-maximal effect.

How did Cc1cccc(-n2nnnc2SCC(=O)c2cc(C)n(Cc3ccco3)c2C)c1 do in these assays?
MCF10A rerep: 10%; PINK1 modulator: -3%; SW480 rerep: -3%; PTAP TSG101 blk: -3%; KB-V1 cytotox: 18µM*; KB-3-1 cytotox: inactive

How did O=C(CSc1nnc(Cn2c(=O)sc3ccccc32)n1CCc1ccccc1)N1CCOCC1 do in these assays?
MCF10A rerep: 15%; PINK1 modulator: 0%[38.3 µM]; SW480 rerep: 1%; PTAP TSG101 blk: -5%; KB-V1 cytotox: 18µM*; KB-3-1 cytotox: inactive

Results for Clc1ccccc1-c1nnc2sc(-c3ccccn3)nn12 ?
MCF10A rerep: 0%; PINK1 modulator: -1%; SW480 rerep: 1%; PTAP TSG101 blk: -8%; KB-V1 cytotox: inactive; KB-3-1 cytotox: inactive

How did CCn1c(C)c(C(C)=O)c(N2CCN(c3ccc(F)cc3)CC2)nc1=S do in these assays?
MCF10A rerep: 14%; PINK1 modulator: 1%; SW480 rerep: -5%[9.22 µM]; PTAP TSG101 blk: -6%; KB-V1 cytotox: inactive; KB-3-1 cytotox: inactive

Results for CCN(c1cccc(C)c1)S(=O)(=O)c1ccc(-c2cc(C)no2)s1 ?
MCF10A rerep: -6%; PINK1 modulator: 9%; SW480 rerep: -6%; PTAP TSG101 blk: -4%; KB-V1 cytotox: inconclusive; KB-3-1 cytotox: 4.6µM*

How did Cc1ccn2c(NC3CCCC3)c(-c3ccsc3)nc2c1 do in these assays?
MCF10A rerep: -19%; PINK1 modulator: -2%; SW480 rerep: 3%; PTAP TSG101 blk: -2%; KB-V1 cytotox: inconclusive; KB-3-1 cytotox: inactive

How did COCCNC(=O)Cn1c(=O)n(-c2ccc(C)c(C)c2)c(=O)c2c3c(sc21)CCCCC3 do in these assays?
PINK1 modulator: 1%; KB-V1 cytotox: inactive; KB-3-1 cytotox: inactive

How did CN(C)c1ccc(-c2n(C)c3ccccc3[n+]2C)cc1 do in these assays?
MCF10A rerep: inconclusive; PINK1 modulator: -3%[38.3 µM]; SW480 rerep: inconclusive; PTAP TSG101 blk: -4%; KB-V1 cytotox: inactive; KB-3-1 cytotox: 2.9µM*

What do the screens show for `O=C(CN1CCN(CC(=O)Nc2ccccc2F)CC1)Nc1cccc(F)c1`?
MCF10A rerep: 3%; PINK1 modulator: 12%; SW480 rerep: -8%; PTAP TSG101 blk: -2%; KB-V1 cytotox: inactive; KB-3-1 cytotox: inactive

Results for Cc1ccc(-c2c(C#N)c(N)n3c(nc4ccccc43)c2C#N)cc1 ?
MCF10A rerep: 18µM*; PINK1 modulator: inconclusive; SW480 rerep: 18µM*; PTAP TSG101 blk: -1%; KB-V1 cytotox: inconclusive; KB-3-1 cytotox: 13µM*

What do the screens show for `CCOC(=O)C1=C(C)Nc2ncnn2C1/C=C/c1ccccc1` (stereo not given)?
MCF10A rerep: 63%; PINK1 modulator: 10%[38.3 µM]; SW480 rerep: inconclusive; PTAP TSG101 blk: -5%; KB-V1 cytotox: 10µM*; KB-3-1 cytotox: inconclusive

How did CCNC(=S)Nc1cc(OCC)c(NC(=O)c2ccco2)cc1OCC do in these assays?
MCF10A rerep: 3%; PINK1 modulator: 8%; SW480 rerep: -1%; PTAP TSG101 blk: -4%; KB-V1 cytotox: inactive; KB-3-1 cytotox: inactive

What do the screens show for `O=C(NCCOc1ccccc1F)c1cc([N+](=O)[O-])ccc1N1CCOCC1`?
MCF10A rerep: inconclusive; PINK1 modulator: 0%; SW480 rerep: 9.2µM*; PTAP TSG101 blk: 0%; KB-V1 cytotox: inactive; KB-3-1 cytotox: inconclusive

What do the screens show for `CCc1nc(NCc2ccc3c(c2)OCO3)c2oc3ccccc3c2n1`?
MCF10A rerep: inconclusive; PINK1 modulator: -3%; SW480 rerep: 3%; PTAP TSG101 blk: -3%; KB-V1 cytotox: 16µM*; KB-3-1 cytotox: inconclusive

What do the screens show for `S=C(NCc1ccccc1)NC1CCCCC1`?
MCF10A rerep: -1%; PINK1 modulator: 1%; SW480 rerep: -3%; PTAP TSG101 blk: 0%; KB-V1 cytotox: inactive; KB-3-1 cytotox: inactive

How did Cc1ccccc1-c1ccc(/C=C2/SC(N3CCOCC3)=NC2=O)o1 do in these assays?
MCF10A rerep: 16µM*; PINK1 modulator: 10%; SW480 rerep: inconclusive; PTAP TSG101 blk: inconclusive; KB-V1 cytotox: inconclusive; KB-3-1 cytotox: inactive

How did COc1ccccc1N1CCN(c2ccnc3cc(Cl)ccc23)CC1 do in these assays?
MCF10A rerep: 2.6µM*; PINK1 modulator: 5%; SW480 rerep: 8.2µM*; PTAP TSG101 blk: -6%; KB-V1 cytotox: inconclusive; KB-3-1 cytotox: 6.5µM*

Results for Cc1cc(C)cc(NC(=O)C2CCN(S(=O)(=O)c3c(C)noc3/C=C/c3ccco3)CC2)c1 ?
PINK1 modulator: 4%

Results for N#C/C(=C\c1ccc(O)cc1)C(=O)NCC1CCCO1 (stereo not given) ?
PINK1 modulator: 0%; KB-V1 cytotox: inactive; KB-3-1 cytotox: inactive

Results for O=C(CSc1nc(-c2ccccc2)c(-c2ccccc2)[nH]1)NCCN1C(=O)CSC1=O ?
MCF10A rerep: inconclusive; PINK1 modulator: 3%; SW480 rerep: inconclusive; PTAP TSG101 blk: -5%; KB-V1 cytotox: inconclusive; KB-3-1 cytotox: 3.7µM*

Results for CN1CCCC2(CCN(C(=O)c3cnccn3)CC2)C1 ?
PINK1 modulator: -1%

Results for N#CC1=C2SCC(O)(c3ccccc3)N2C(=O)CC1c1cccs1 (stereo not given) ?
MCF10A rerep: 1.3µM*; PINK1 modulator: 27%[38.3 µM]; SW480 rerep: 7.3µM*; PTAP TSG101 blk: -5%; KB-V1 cytotox: 0.58µM*; KB-3-1 cytotox: 0.73µM*

Results for Cc1ccc(CNc2nc3ccc(Cl)cc3n3nnnc23)cc1 ?
PINK1 modulator: -1%; KB-V1 cytotox: inactive; KB-3-1 cytotox: inactive

What do the screens show for `S=C(Nc1ccc(Oc2ccccc2)cc1)NC1CCCCCC1`?
MCF10A rerep: 15µM*; PINK1 modulator: inconclusive; SW480 rerep: 2%; PTAP TSG101 blk: -3%; KB-V1 cytotox: inconclusive; KB-3-1 cytotox: inconclusive

What do the screens show for `O=C(N/N=C/c1cn(-c2cccs2)nc1-c1ccccc1)c1ccccc1O`?
MCF10A rerep: 15µM*; PINK1 modulator: 28µM*; SW480 rerep: inconclusive; PTAP TSG101 blk: 1%; KB-V1 cytotox: inconclusive; KB-3-1 cytotox: inactive

Results for COc1cc(/C=N/NC(=O)C(=O)/C=C2\NC3(CCCC3)Cc3ccccc32)ccc1O ?
MCF10A rerep: 10%; PINK1 modulator: -3%; SW480 rerep: -3%; PTAP TSG101 blk: -1%; KB-V1 cytotox: inconclusive; KB-3-1 cytotox: inactive

High-throughput results (PubChem)
